FUS yeast rescue = rescues growth of FUS-expressing yeast | S. cerevisiae FUS-expressing, growth rescue, OD600, 24 h | Potency, µM (doses to about 76.6 µM), actives largely listed as activators | 390,000 compounds, 0.24% hits;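 also: plate controls were DMSO vehicle for no effect and reference control for full effect; nearly all actives have a fitted effect of over 55% in size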
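FUS-expressing yeast, raffinose-pregrown, induced in 2% galactose minimal medium at OD 0.005; compounds in a dilution series, 24hr at 30C. Growth restoration read as absorbance at 600 nm. CP55940 positive control, DMSO negative.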
TDP-43 yeast inh = TDP-43 toxicity inhibition in yeast; TDP-43 expressing yeast growth rescue, BacTiter-Glo, 24 h; Potency, µM (titrated, usually from 46.1 µM), inactives show at the highest dose growth rescue (activation), hits mostly activators; 410,000 compounds, 1.8% hits; also: % of control where 0% means no effect; nearly all actives have a fitted effect of over 50% in size
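Luminescence from BacTiter-Glo reports growth of TDP-43-expressing yeast after 24 hr at 30 deg C with compound. Cells were raffinose-pregrown to mid-log, then seeded in galactose medium at OD600=0.02.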
Abeta rescue = restores growth of yeast expressing A-beta42 peptide | yeast expressing A-beta42, growth rescue, OD600, 48 h; response scale: 0% DMSO, 100% iron-clioquinol control | Potency, µM (doses to about 46.1 µM), actives largely listed as activators | 410,000 compounds, 0.063% hits; also: nearly all actives have a fitted effect of over 55% in size
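Growth rescue measured by 600 nm absorbance after 48 h yeast culture at 30 C with compound. Values normalized between DMSO and an equimolar ferric chloride plus clioquinol control.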
aSyn rescue = alpha-synuclein toxicity inhibition in yeast. Yeast expressing alpha-synuclein, growth rescue, BacTiter-Glo, 24 h. Potency, µM (doses to about 46.1 µM), without a hit: at the top dose growth rescue (activation), usual class: activators. 370,000 compounds, 0.14% hits. AID 652106; also: % of control where 0% means no effect; nearly all actives have a fitted effect of over 65% in size
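Galactose-induced alpha-syn yeast (OD600=0.02, raffinose-pregrown) + pinned cpd, 24 hr, 30 deg C; growth by BacTiter-Glo luminescence. Growth restoration scores as activation.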
Active calls of the source: *; i = inactive; ? = inconclusive; . = no result shown; [ ] = remark or other dose. In the library only some 2.1% were active in any assay of this set; here they are far more common. Calls follow the shape of the dose curve; as a rule, active = well fitted curve in the direction sought with a large enough effect; inconclusive = small, poorly fitted or top-dose-only effect, or another doubt; inactive = no such curve, though single readings can be large; an effect the other way counts as inactive or inconclusive. Potency is read from the fitted curve at half-maximal effect.

SMILES	FUS yeast rescue	TDP-43 yeast inh	Abeta rescue	aSyn rescue
Cc1nn(-c2nccs2)c2c1C(=O)CC(C)(C)C2Br (configuration not stated)	i	14µM*	i	-1%
O=c1[nH]c2ccccc2n1C1CCN(C(c2cc3ccccc3o2)c2nnnn2Cc2ccccc2)CC1 (configuration not stated)	8.9µM*	19%	i	3%
CCC(=NCc1ccc2c(c1)OCO2)c1c(O)n(C2CCCCC2)c(=O)[nH]c1=O	i	20µM*	i	1%
CCc1cc2c(cc1-c1csc(C/C(N)=N/O)n1)C(C)(C)CCC2(C)C	i	22µM*	i	11%
CCCCC[C@@H]1CCCCC[C@@H](O)C[C@H](O)[C@H](O)/C=C/C(=O)O1	i	?	i	0%
Cc1cccc(C)c1NC(=O)c1cccn(Cc2ccc3c(c2)OC(F)(F)O3)c1=O	?	20µM*	i	1%
O=C(CCC1N=C2c3ccccc3N=C(SCc3cccc(Cl)c3)N2C1=O)N1CCN(c2ccccc2)CC1 (configuration not stated)	?	?	i	.
CCC(=O)O[C@H]1CC[C@H]2[C@@H]3CCC4=CC(=O)CC[C@]4(C)[C@H]3CC[C@]12C	i	14µM*	i	1%
O=c1[nH]c2ccccc2n1C1CCN(C(c2cccc3ccccc23)c2nnnn2Cc2ccccc2)CC1 (configuration not stated)	?	13%	i	1%
C[C@H]1CCCC=CC2C[C@H](O)C[C@@H]2[C@H](O)C=CC(=O)O1 (some centres not stated)	.	.	.	0%
O=C1NCN(c2ccccc2)C12CCN(C(c1ccccc1OC(F)(F)F)c1nnnn1Cc1ccccc1)CC2 (configuration not stated)	10µM*	0%	i	1%
CC(=O)O[C@H]1CC[C@@]2(C)C(=CC[C@@H]3[C@@H]2CC[C@]2(C)C(=O)CC[C@@H]32)C1	i	?	i	?
O=C(C(=O)N1CCOCC1)c1cn(CCCOc2ccccc2)c2ccccc12	i	10%	i	6%
CC(=O)O/C(=C1\CC2C3CC=C4CC(OC(C)=O)CCC4(C)C3CCC2(C)C1=O)C(F)(F)F (configuration not stated)	.	?	i	13µM*
O=C1CCN(C(=O)CCCn2c(=O)oc3ccccc32)CC1	i	2%	i	1%
CC(=O)O[C@@]12CO[C@@H]1C[C@H](OC1OCC(O)C(O)C1O)[C@@]1(C)C(=O)[C@H](O)C3=C(C)[C@@H](OC(=O)[C@H](O)[C@@H](NC(=O)c4ccccc4)c4ccccc4)C[C@@](O)([C@@H](OC(=O)c4ccccc4)C12)C3(C)C (some centres not stated)	10µM*	7%	i	5%
Cc1c(Cl)ccc2sc(N3CCN(C(=O)CCS(=O)(=O)c4ccc(F)cc4)CC3)nc12	?	18µM*	i	.
CC(C)(C)c1ccc(OCCON2C(=O)CCC2=O)c(Cl)c1	i	13µM*	i	1%
N#Cc1ccccc1Cn1cc(C(=O)C2CC2)c2ccccc21	i	20µM*	i	11%
COc1ccc(S(=O)(=O)N(C)C[C@H]2OCCCC[C@@H](C)Oc3ccc(N(C)C)cc3C(=O)N([C@H](C)CO)C[C@@H]2C)cc1	i	9%	i	-1%
COc1ccc(-n2c(/C=C\c3ccccc3F)nc3ccccc3c2=O)c(OC)c1	?	35µM*	?	.
N#Cc1ccccc1NC(=O)c1cccn(Cc2ccccc2)c1=O	i	22µM*	i	.
COc1ccc(N2C(=O)CC(N3CC=C(c4ccccc4)CC3)C2=O)cc1 (configuration not stated)	i	22µM*	i	?
C=CCN1CC[C@]23c4c5ccc(O)c4O[C@@H]2/C(=N/N=C2\CC[C@@]4(O)C6Cc7ccc(O)c8c7[C@@]4(CCN6CC=C)[C@@H]2O8)CC[C@@]3(O)C1C5	.	.	.	-14%
CC(=O)[C@H]1CC[C@H]2[C@@H]3CCC4=CC(=O)CC[C@]4(C)[C@H]3CC[C@]12C	i	35µM*	i	11%
SMILES	FUS yeast rescue	TDP-43 yeast inh	Abeta rescue	aSyn rescue
CCCCCCCCCCCCCC(=O)O[C@@H]1[C@@H](C)[C@@]2(O)[C@@H](C=C(CO)C[C@@]3(O)C(=O)C(C)=C[C@@H]23)C2C(C)(C)[C@@]21OC(C)=O (some centres not stated)	.	.	.	8%
CC(C)Oc1cc(-n2c(=S)[nH]c3ccccc3c2=O)c(Cl)cc1Cl	i	10µM*	i	-5%
O=C1C(=O)C(Cl)=C(Cl)C(Cl)=C1Cl	i	4%	i	?
CCOc1ccc(C(=O)Nc2cc(NC(=O)c3ccco3)ccc2OC)cc1Br	i	?	i	.
CC(C)(C)c1ccc(C(=O)Nc2ccc3nc(SCC(=O)N4CCCC4)sc3c2)cc1	?	?	i	.
OC1CCC(Nc2ccn3nc(-c4cccc(OCc5ccccc5)c4)cc3n2)CC1 (configuration not stated)	?	35µM*	i	-20%
O=C(CN1CCOCC1)c1cccc([N+](=O)[O-])c1	.	.	.	1%
COC(=O)C1=C(c2cccc(OCc3ccccc3)c2)C[C@@H]2CC[C@H]1N2C(=O)NCCOc1ccc(OC)cc1	?	25%	i	-7%
O=C1NCN(c2ccccc2)C12CCN(C(c1cccc3ccccc13)c1nnnn1Cc1ccccc1)CC2 (configuration not stated)	?	15%	i	2%

Compound activity from PubChem BioAssay.
